CYP2C9 inh = human CYP2C9 inhibition. P11712. CYP2C9 Supersomes, luciferin-H conversion, luminescence. inhibition, % at 5 µM. 96,000 tested, 20% active. AID 777;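 active means blocking of liver enzyme CYP2C9 beyond about 50% at 5 µM, limit read from the data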
CYP2C19 activ = activators of human cytochrome P450 2C19; recombinant CYP2C19, luciferin-H EGE luminescence; active compounds read high; 0 = fully inhibited enzyme, 1 = untreated enzyme; activation factor at 5 µM; 96,000 tested, under 10 active;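 active means activation factor of at least 2 at 5 µM in the primary screen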
Target sequence (P33261 whole entry, looked up): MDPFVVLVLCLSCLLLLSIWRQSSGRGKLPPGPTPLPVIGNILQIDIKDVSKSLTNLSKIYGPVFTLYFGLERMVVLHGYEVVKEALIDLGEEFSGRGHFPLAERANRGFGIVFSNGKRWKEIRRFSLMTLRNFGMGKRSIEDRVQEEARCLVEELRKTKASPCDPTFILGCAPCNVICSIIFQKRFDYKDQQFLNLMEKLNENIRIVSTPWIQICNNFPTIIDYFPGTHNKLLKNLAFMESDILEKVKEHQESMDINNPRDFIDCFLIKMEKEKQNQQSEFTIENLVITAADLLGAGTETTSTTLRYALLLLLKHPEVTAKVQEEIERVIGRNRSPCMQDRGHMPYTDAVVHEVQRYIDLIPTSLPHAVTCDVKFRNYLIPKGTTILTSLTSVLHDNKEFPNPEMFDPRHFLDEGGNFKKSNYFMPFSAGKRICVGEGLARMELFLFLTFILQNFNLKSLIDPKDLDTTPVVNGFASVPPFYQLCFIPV
CYP2C19 inhib = inhibitors of human CYP2C19; P33261; CYP2C19 Supersomes, luciferin-H EGE luminescence, 30 min; inhibition, % at 5 µM; 96,000 tested, 21% active; AID 778;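 active means CYP2C19 inhibition above a set limit at 5 µM in the primary screen, cut at about 50% in these data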
CYP2C9 activ = activators of human CYP2C9 | recombinant CYP2C9, luciferin-H conversion, luminescence; active compounds read high; factor 1 = untreated enzyme, 0 = blocked | activation factor at 5 µM | 96,000 tested, 1.4% active;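 active means activation factor of 2 or more for CYP2C9 at a 5 µM dose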
A number is an active result; n = inactive. Sampled rows, rich in hits. Any-hit rate of the full collection: about 31%.

SMILES | CYP2C9 inh | CYP2C19 activ | CYP2C19 inhib | CYP2C9 activ
CCOc1ccc(NC(=O)c2ccncc2)cc1 | 73 | n | 73 | n
Cc1cc(C(=O)Cn2cncn2)c(C)n1CCc1ccc(F)cc1 | 67 | n | 99 | n
COc1ccc(-n2c(SCC(=O)Nc3ccc4c(c3)OCO4)nc3ccccc3c2=O)cc1 | 90.7 | n | 92.4 | n
c1ccc(CC2CCN(c3nnnn3-c3ccccc3)CC2)cc1 | 54 | n | 63 | n
O=c1[nH]c(/C(=N\O)c2ccccc2)no1 | n | n | n | n
COC(=O)c1ccc(Cl)c(NC(=O)CN2CCC(C)CC2)c1 | n | n | n | n
O=C(Nc1ccccc1C(=O)NCc1ccccc1)c1ccccc1 | 54 | n | n | n
COc1ccccc1NC(C)=O | n | n | n | n
O=C(NCc1cccnc1)C1c2ccccc2C(=O)N1C1CCCCCC1 (stereo not given) | n | n | 68 | n
Cc1noc(C)c1COC(=O)CCOc1ccccc1 | n | n | n | n
Cc1cc(NC(=O)CSc2nnc(C(C)N(C)C)n2Cc2ccccc2)no1 (stereo not given) | n | n | n | n
CN(C)C(CNC(=O)CN1C(=O)NC2(CCc3ccccc32)C1=O)c1ccco1 (stereo not given) | n | n | n | n
Cc1cc(C(C)(C)C)cc(S(=O)(=O)NCC(=O)O)c1C | n | n | n | 2.3
CCC(=O)c1cc(F)c(N2CCN(S(=O)(=O)c3ccc(C)cc3)CC2)cc1C | 59.2 | n | n | n
O=C(O)c1ccc(-c2ccc(Cl)cc2Cl)o1 | n | n | n | n
COc1ccc(C(=O)OCC(=O)c2ccccc2)cc1S(=O)(=O)N1CCOCC1 | 55.7 | n | 77.7 | n
COc1ccc(Cl)cc1NC(=O)CCc1ccccc1 | n | n | 83 | 3
Cc1noc(C)c1COC(=O)c1cccnc1SCC(=O)Nc1ccc2c(c1)OCO2 | 74 | n | n | n
Cc1cc(Br)cc2c(C(=O)Nc3c(C)n(C)n(-c4ccccc4)c3=O)cc(-c3cccs3)nc12 | 76 | n | n | n
COc1ccc(Oc2nc(SC)nc3ccccc23)cc1 | n | n | n | n
O=C(CCNS(=O)(=O)c1ccc(Br)s1)N1CCCCC1 | n | n | 68 | n
Cc1cccc(C)c1OCC(=O)NNC(=O)Nc1ccc(Cl)cc1 | n | n | n | n
N#Cc1c(Cl)cccc1-n1ccnc1 | 51 | n | n | n
O=C(Cn1nnc(-c2ccccc2)n1)c1ccccc1 | n | n | 59 | n
N#Cc1cnn(Cc2ccc(Cl)cc2)c1N | n | n | 54.9 | n
SMILES | CYP2C9 inh | CYP2C19 activ | CYP2C19 inhib | CYP2C9 activ
CCCSc1nnc(-c2c[nH]c3ccccc23)n1CC | n | n | 89.1 | n
O=C1c2ccccc2C(Nc2ccc(F)cc2F)N1CCN1CCOCC1 (stereo not given) | n | n | n | n
O=C(c1cc2cc([N+](=O)[O-])ccc2oc1=O)N1CCN(c2ncccn2)CC1 | n | n | n | n
Cc1ccccc1CN(c1ccc(C(=O)N2CCCC2)cc1)S(C)(=O)=O | n | n | n | n
O=C(c1ccccc1)c1ccccc1C(=O)N1CCOCC1 | n | n | n | n
CC(Cc1cccs1)NC(=O)Nc1cccc(Cl)c1 (stereo not given) | n | n | 66 | n
O=C(c1ccc(Cn2c(=O)[nH]c3ccccc3c2=O)cc1)N1CCN(c2ccc(Cl)cc2)CC1 | n | n | n | n
CCOC(=O)C(C)Oc1nc(Oc2ccccc2)nc(N(C)C)n1 (stereo not given) | n | n | 57 | n
CCNC(=O)c1sc(=S)n(CC)c1N | n | n | n | n
COc1cc2c(cc1OC)C(c1ccc(-c3cc(Cl)ccc3Cl)o1)=NCC2 | 89.1 | n | 72.8 | n
COc1ccc(C2(C(=O)NCCCN(C)C)CCOCC2)cc1 | n | n | n | n
Cc1cc(NC(=O)c2cnn3c(C(F)F)cc(-c4ccccc4)nc23)no1 | n | n | n | n
c1ccc(-c2nnc(-c3ccccc3)c(-c3c[nH]c4ccccc34)n2)cc1 | n | n | n | n
COc1ccccc1-c1c(C)nn2c(N3CCN(c4ccccc4OC)CC3)cc(C)nc12 | n | n | 75.6 | n
CC(C)C(c1nnnn1Cc1ccccc1)N(Cc1ccco1)Cc1cccs1 (stereo not given) | 89 | n | 96 | n
CC(Sc1nnc(Cc2cccs2)n1C1CCCCC1)C(=O)NCc1ccco1 (stereo not given) | 75 | n | n | n
Cc1cccc2nc(CSc3nnnn3-c3ccccc3)cn12 | n | n | 84 | n
Cc1cccc2nc(CSc3nncn3-c3ccccc3)cn12 | n | n | n | n
CCOc1ccc2c(c1)C(C)=CC(C)(C)N2C(=O)Nc1ccccc1 | n | n | 61 | n
COc1cccc(Oc2cn[nH]c2-c2ccc(O)cc2O)c1 | 96.6 | n | 98.2 | n
CCOC(=O)C1CCCN(C(=O)c2ccc(C)cc2O)C1 (stereo not given) | n | n | 81 | n
Clc1ccc(Sc2ccc(/C=N/n3cnnc3)o2)cc1 | n | n | 77 | n
O=C(NOC(=O)c1cc(Br)ccc1Cl)c1cccs1 | n | n | n | n
Cc1cc(/C=N/n2cnnc2)c(C)n1-c1ccc(OCc2ccc(Cl)cc2)cc1 | n | n | n | n
Cc1csc2ncc(C(=O)NC(C)c3ccccc3)c(=O)n12 (stereo not given) | n | n | n | n
SMILES | CYP2C9 inh | CYP2C19 activ | CYP2C19 inhib | CYP2C9 activ
COCC(C)NC(=O)CSc1nc(-c2ccccc2)c(-c2ccccc2)o1 (stereo not given) | n | n | 59 | n
CCCCCNc1c(C(=O)OCC)c(=O)[nH]c2ccccc12 | n | n | n | n
COc1ccc(-c2nnc(SCC(=O)Nc3ccccc3)n2C)cc1 | n | n | n | n
COC(=O)CC/C(O)=C1/C(=N)CC(C)(C)CC1=O | n | n | n | n
CSCCOC(=O)C1=C(C)NC(=O)CC1c1ccccc1Cl (stereo not given) | n | n | n | n
Cc1cc(C=O)c(C)n1-c1cc(C(F)(F)F)ccc1N1CCOCC1 | n | n | 91.5 | n
CCCCn1c(CN2CCN(c3cccc(Cl)c3)CC2)nc2c1c(=O)n(C)c(=O)n2C | 85.3 | n | 56.3 | n
O=C(c1cn(-c2ccccc2)nc1-c1cccs1)N1CCN(c2ccc(F)cc2)CC1 | 74 | n | 84 | n
COc1cc(C(=O)N(Cc2cc3cc(C)ccc3[nH]c2=O)CC2CCCO2)cc(OC)c1OC (stereo not given) | 63.2 | n | n | n
O=C(NCCCN1CCCC1=O)c1ccc(CNS(=O)(=O)c2ccc(F)cc2)cc1 | n | n | n | n
COC(C(=O)Nc1ccc(S(=O)(=O)N2CCCCC2)cc1)c1ccccc1 (stereo not given) | 80 | n | n | n
COc1ccc(N2CCN(C(=O)CN3C(=O)C4CC=CCC4C3=O)CC2)cc1 (stereo not given) | n | n | n | n
N#Cc1nc(-c2ccccc2F)oc1NCCN1CCOCC1 | n | n | 64 | n
COC(=O)CSc1nnc(CNC(=O)c2ccc(OC)cc2OC)n1C | n | n | n | n
O=C(COc1ncnc2ccccc12)NCCCN1CCCC1=O | n | n | n | n
Cc1ccccc1NC(=O)C1CCCN(S(=O)(=O)c2cnc[nH]2)C1 (stereo not given) | 56 | n | 64 | n
